Reference: PubChem BioAssay
The source made the active and inactive calls.

What was measured:
Albumin (Bos taurus) = Albumin (Bos taurus) (UniProt P02769); assay: compounds binding labelled BSA control protein – biochemical, small-molecule microarray, Alexa647 label, 635/667 nm fluorescence, artefact control for SMM control protein annotation, profiling panel (AID 1118); settings: BSA-A647 binding, fluorescence 635 nm, higher = more signal;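 note: score merges 667 nm emission intensity and signal-to-noise per printed compound spot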
Albumin (Bos taurus), sequence (P02769 whole entry, looked up): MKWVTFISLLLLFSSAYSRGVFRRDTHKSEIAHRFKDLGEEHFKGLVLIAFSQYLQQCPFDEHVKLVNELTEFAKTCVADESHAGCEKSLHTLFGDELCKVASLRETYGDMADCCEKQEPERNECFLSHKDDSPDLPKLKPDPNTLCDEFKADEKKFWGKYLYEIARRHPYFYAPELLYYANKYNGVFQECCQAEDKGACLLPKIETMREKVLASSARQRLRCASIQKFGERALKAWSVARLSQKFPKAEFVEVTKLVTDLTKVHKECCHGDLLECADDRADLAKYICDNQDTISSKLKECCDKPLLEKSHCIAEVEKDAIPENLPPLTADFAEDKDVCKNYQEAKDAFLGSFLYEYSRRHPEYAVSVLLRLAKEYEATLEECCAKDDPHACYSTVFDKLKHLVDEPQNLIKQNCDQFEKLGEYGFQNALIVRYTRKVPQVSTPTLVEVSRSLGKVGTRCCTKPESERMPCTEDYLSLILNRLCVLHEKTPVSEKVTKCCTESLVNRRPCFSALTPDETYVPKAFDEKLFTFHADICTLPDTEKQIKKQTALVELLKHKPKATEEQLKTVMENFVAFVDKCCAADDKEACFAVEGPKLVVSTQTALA

[1] = probe aXIP binding to arrayed compounds – biochemical, NeuroSMM set, 635/667 nm fluorescence, primary screen (AID 1119); settings: small-molecule microarray, higher = more signal, called active from +8 up or from −8 down;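 note: probe is the protein aXip251-270 applied at 1 µg/mL to compound-printed slides; binding of probe to printed compounds measured as 667 nm fluorescence plus signal to noise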
[2] = probe aNOTCH3 binding on compound microarray – biochemical, small-molecule microarray, 635/667 nm fluorescence, primary screen (AID 1120); settings: higher = more signal;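 note: probe is a biotin-tagged antibody raised against NOTCH3 rather than NOTCH3 protein; score merges spot fluorescence near 667 nm with spot signal to noise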
[3] = probe aNOTCH2 binding on compound microarray – biochemical, small-molecule microarray, 635/667 nm fluorescence, primary screen (AID 1121); settings: higher = more signal;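 note: score merges feature fluorescence read at 667 nm with its signal to noise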
[4] = biological target: Carbonic anhydrase 2 (Homo sapiens) (UniProt P00918); assay: compounds binding carbonic anhydrase 2 – biochemical, small-molecule microarray, Alexa647-labelled CAII, profiling panel (AID 1122); settings: CAII-A647 binding fluorescence, higher = more signal
[5] = COS7 lysate on small-molecule microarray, probe aHis, 635 nm (AID 1123); settings: COS7 cell lysate, fluorescence, higher = more signal;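 note: z-score combines 667nm fluorescence intensity with signal-to-noise per printed compound spot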
[6] = probe aLAP1 signal on lysate-treated microarray – cell lysate, small-molecule microarray, COS7 lysate, primary screen (AID 1124); settings: probe aLAP1, fluorescence, higher = more signal;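 note: lysate comes from COS7 cells expressing LAP1 and is applied at 0.3 µg/mL; score merges spot fluorescence near 667 nm with signal-to-noise over triplicate slides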
Sam68 (KHDRBS1) = assay: compounds binding KHDRBS1 protein – biochemical, small-molecule microarray, 635 nm fluorescence, primary screen (AID 1125); settings: higher = more signal;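 note: score merges 667 nm channel intensity with signal to noise over triplicate slides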
[7] = tested on: Chordin-like protein 2 (CHRDL2); assay: compounds binding chordin-like 2 – biochemical, small-molecule microarray, 635 nm fluorescence, primary screen (AID 1126); settings: fluorescence 635 nm, higher = more signal;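 note: printed compound slides probed with Chrdl2 protein at 4 µg/mL for 1 h at 4 C; score merges 667 nm emission intensity with signal to noise over three replicate slides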
[8] = biological target: Concanavalin-A (Canavalia ensiformis) (UniProt P02866); assay: compounds binding concanavalin A lectin – biochemical, small-molecule microarray, Alexa647 label, 635 nm, artefact control for SMM control protein annotation, primary screen (AID 1127); settings: ConA-A647 binding fluorescence, higher = more signal;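 note: z combines 667 nm emission intensity with signal-to-noise across three replicate slides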
Concanavalin-A (Canavalia ensiformis), sequence (P02866 whole entry, looked up): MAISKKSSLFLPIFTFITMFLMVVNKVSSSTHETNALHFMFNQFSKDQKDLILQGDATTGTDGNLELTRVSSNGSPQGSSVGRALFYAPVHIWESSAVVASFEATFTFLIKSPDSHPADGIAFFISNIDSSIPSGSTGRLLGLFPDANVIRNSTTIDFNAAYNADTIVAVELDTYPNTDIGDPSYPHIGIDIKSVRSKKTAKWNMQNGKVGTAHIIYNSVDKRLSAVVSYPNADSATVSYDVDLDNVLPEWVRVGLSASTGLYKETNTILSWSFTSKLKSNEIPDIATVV

[9] = compounds binding Alexa647 anti-His antibody – biochemical, small-molecule microarray, 635 nm fluorescence, artefact control for SMM control protein annotation, primary screen (AID 1128); settings: higher = more signal;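 note: score merges feature fluorescence with signal-to-noise for each printed compound spot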
[10] = tested on: Human papillomavirus type 1a E7 protein (residues 1-88); assay: HPV1a E7 small-molecule binders, primary screen, biochemical, small-molecule microarray, residues 1-88, 635 nm (AID 1129); settings: small-molecule microarray binding, fluorescence 635 nm; higher = more signal
[11] = biological target: Focal adhesion kinase 1 (Homo sapiens) (UniProt Q05397); assay: PTK2 protein binding on printed compound slides – biochemical, small-molecule microarray, 635/667 nm fluorescence, BSA, DTT, primary screen (AID 1130); settings: 635 nm fluorescence, higher = more signal;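 note: composite of spot emission at 667 nm and signal to noise over triplicate slides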
Focal adhesion kinase 1 (Homo sapiens), sequence (Q05397 whole entry, looked up): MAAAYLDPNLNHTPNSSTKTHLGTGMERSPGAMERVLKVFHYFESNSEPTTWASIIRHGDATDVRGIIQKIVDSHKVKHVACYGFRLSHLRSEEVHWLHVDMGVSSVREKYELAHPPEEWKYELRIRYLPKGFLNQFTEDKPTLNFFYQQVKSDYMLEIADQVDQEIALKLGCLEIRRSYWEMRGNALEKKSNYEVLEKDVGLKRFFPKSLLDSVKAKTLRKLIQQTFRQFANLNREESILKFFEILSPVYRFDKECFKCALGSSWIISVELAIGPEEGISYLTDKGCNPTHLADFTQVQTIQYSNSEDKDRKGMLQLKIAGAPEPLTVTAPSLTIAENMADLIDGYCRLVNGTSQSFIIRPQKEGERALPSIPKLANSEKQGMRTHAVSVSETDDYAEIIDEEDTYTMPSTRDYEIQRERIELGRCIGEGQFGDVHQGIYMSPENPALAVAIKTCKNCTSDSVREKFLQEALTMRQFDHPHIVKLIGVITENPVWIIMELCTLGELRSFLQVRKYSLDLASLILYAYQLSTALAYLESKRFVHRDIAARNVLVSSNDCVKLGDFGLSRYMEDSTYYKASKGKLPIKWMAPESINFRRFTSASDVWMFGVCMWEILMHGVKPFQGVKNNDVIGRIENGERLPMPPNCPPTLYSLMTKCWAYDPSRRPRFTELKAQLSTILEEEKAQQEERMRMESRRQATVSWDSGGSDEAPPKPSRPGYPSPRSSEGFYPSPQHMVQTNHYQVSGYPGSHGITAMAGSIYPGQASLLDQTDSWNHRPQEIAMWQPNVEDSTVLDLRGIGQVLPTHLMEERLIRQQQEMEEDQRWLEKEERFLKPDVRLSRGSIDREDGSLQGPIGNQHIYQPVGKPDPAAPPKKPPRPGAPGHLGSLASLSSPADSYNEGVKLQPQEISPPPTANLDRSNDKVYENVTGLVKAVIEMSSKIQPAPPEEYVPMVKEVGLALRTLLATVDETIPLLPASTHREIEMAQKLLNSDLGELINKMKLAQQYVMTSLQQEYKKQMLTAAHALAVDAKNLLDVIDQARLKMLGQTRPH

[12] = tested on: Fibrinogen (Alexa647-labelled); assay: Alexa647-fibrinogen binding to printed small molecules – biochemical, small-molecule microarray, 635/667 nm fluorescence, artefact control for SMM control-protein annotation, profiling panel (AID 1131); settings: fibrinogen-A647 binding fluorescence, higher = more signal;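 note: z-score merges 667 nm fluorescence with per-spot signal-to-noise over triplicate slides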
[13] = biological target: Follistatin (Homo sapiens) (UniProt P19883); assay: FST protein binding to printed compounds – biochemical, small-molecule microarray, 635/667 nm fluorescence, primary screen (AID 1132); settings: 635 nm fluorescence, higher = more signal
Follistatin (Homo sapiens), sequence (P19883 whole entry, looked up): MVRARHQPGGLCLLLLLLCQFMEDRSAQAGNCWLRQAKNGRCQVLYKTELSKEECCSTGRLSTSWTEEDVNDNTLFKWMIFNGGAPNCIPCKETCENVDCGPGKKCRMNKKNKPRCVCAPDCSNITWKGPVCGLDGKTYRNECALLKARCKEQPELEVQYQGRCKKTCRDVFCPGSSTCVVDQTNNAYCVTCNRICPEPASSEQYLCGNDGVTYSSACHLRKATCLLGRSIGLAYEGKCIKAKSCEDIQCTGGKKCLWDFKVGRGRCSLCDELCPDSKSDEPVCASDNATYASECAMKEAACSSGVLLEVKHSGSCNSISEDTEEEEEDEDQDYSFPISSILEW

[14] = biological target: Fibroblast growth factor 2 (Homo sapiens) (UniProt P09038); assay: basic fibroblast growth factor binding to printed compounds – biochemical, small-molecule microarray, 635/667 nm fluorescence, primary screen (AID 1133); settings: FGF2, fluorescence 635/667, higher = more signal
Fibroblast growth factor 2 (Homo sapiens), sequence (P09038 whole entry, looked up): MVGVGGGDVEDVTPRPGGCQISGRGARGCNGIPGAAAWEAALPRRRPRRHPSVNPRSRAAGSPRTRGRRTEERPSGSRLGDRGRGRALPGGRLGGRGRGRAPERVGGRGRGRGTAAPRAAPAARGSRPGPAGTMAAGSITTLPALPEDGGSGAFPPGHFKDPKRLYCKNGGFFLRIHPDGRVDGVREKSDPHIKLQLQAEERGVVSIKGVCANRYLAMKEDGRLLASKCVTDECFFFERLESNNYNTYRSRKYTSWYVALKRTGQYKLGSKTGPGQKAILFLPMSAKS

[15] = JC-1 mitochondrial potential readout, lung cancer cells – cell-based, A549, JC-1 fluorescence, basal, 24 h, 100 nL, profiling panel (AID 1138); settings: higher = more signal;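 note: A549 lung adenocarcinoma cells under basal conditions with no added stimulus; test concentration not given here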
Lefty1 = Lefty1 protein binding to printed compounds – biochemical, small-molecule microarray, 635/667 nm fluorescence, primary screen (AID 1139); settings: fluorescence 635/667, higher = more signal
[16] = tested on: wheat germ agglutinin (Triticum aestivum), Alexa647-labelled; assay: Alexa647-WGA lectin binding to printed small molecules – biochemical, small-molecule microarray, 635/667 nm fluorescence, artefact control for SMM control-protein annotation, profiling panel (AID 1140); settings: WGA-A647 binding, 635 nm fluorescence, higher = more signal;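 note: score merges 667 nm feature emission with signal to noise over triplicate slides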
[17] = biological target: Luciferin 4-monooxygenase (Photinus pyralis) (UniProt P08659); assay: inhibition of purified Photinus pyralis luciferase – biochemical, luminescence, purified enzyme, 2006 set, primary screen (AID 1141); settings: purified firefly luciferase, SteadyGlo luminescence, 30 min; higher = more signal, called active from +8 up or from −8 down;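 note: cell-free assay with purified firefly luciferase at 100 ng per well in PBS; test concentration not given here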
Luciferin 4-monooxygenase (Photinus pyralis), sequence (P08659 whole entry, looked up): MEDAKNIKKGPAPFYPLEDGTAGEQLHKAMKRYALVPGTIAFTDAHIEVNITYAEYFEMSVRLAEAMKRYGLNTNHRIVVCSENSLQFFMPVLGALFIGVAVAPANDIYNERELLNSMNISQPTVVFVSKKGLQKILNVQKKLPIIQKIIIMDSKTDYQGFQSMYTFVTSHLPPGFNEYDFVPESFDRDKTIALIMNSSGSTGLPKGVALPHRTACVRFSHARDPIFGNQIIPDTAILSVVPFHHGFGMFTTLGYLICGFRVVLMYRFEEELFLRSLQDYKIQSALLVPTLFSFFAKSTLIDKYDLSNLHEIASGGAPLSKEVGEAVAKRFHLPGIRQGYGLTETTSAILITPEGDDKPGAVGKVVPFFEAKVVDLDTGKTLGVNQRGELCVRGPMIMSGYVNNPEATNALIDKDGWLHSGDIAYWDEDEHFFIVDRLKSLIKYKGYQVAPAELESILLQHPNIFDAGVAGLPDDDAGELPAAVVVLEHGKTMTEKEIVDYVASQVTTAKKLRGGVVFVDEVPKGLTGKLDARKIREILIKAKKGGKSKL

SMILES | composite z-score (Albumin (Bos taurus)) | composite Z-score [1] | composite z-score [2] | composite z-score [3] | composite z-score [4] | composite z-score [5] | composite z-score [6] | composite z-score (Sam68 (KHDRBS1)) | composite z-score [7] | composite z-score [8] | composite z-score [9] | composite z-score [10] | composite z-score [11] | composite z-score [12] | composite z-score [13] | composite z-score [14] | z-score [15] | composite z-score (Lefty1) | composite z-score [16] | z-score [17]
CCOC(=O)C[C@H]1[C@H](OC(=O)c2ccc(C(=O)c3ccccc3)cc2)[C@@H](NC(=O)c2ccccc2)c2cc(OCCCO)ccc2N1C(=O)c1ccccc1 | 0.754 | 0.607 (inactive) | 0.184 | -0.108 | 0.171 | 0.702 | -0.115 | 1.23 | 0.17 | 0.82 | 0.0654 | 0.321 | 0.775 | 0.704 | 0.64 | 0.752 | 0.697 | 0.802 | 0.405 | 0.685 (inactive)
NC(=O)[C@@H]1[C@H]2C(=O)O[C@H](c3ccccc3)[C@H](c3ccccc3)N2[C@H](c2ccc(OCCO)cc2)[C@@]12C(=O)Nc1ccc(C#CC3=CCCCC3)cc12 | 0.768 | 2.02 (inactive) | -0.0665 | 0.0086 | 0.647 | 0.558 | 0.0971 | 1.32 | 0.463 | 1.09 | 0.823 | 1.21 | 1.33 | 1.01 | 1.22 | 0.413 | -1.87 | 0.741 | 0.632 | -2.48 (inactive)
C=CCNC(=O)[C@H]1[C@@H]2C(=O)O[C@@H](c3ccccc3)[C@@H](c3ccccc3)N2[C@@H](c2ccc(O)cc2)[C@]12C(=O)Nc1ccc(C#CCCO)cc12 | 0.138 | -0.157 (inactive) | -0.112 | -0.198 | 0.656 | -0.0099 | 0.75 | -0.319 | -0.559 | -0.065 | -0.0591 | -0.338 | 0.459 | -0.297 | 0.265 | -0.869 | 0.0152 | 0.358 | -0.48 | 0.361 (inactive)
COC(=O)C(CC#Cc1ccc2c(c1)[C@]1(C(=O)N2)[C@H](c2ccc(O)cc2)N2[C@H](c3ccccc3)[C@H](c3ccccc3)OC(=O)[C@H]2[C@@H]1C(=O)N1CCN(c2ncccn2)CC1)C(=O)OC | 0.518 | 0.471 (inactive) | 0.166 | 0.0669 | 0.476 | 2.47 | 0.415 | 1.28 | 0.0801 | 1.11 | 3.29 | 1.23 | 0.809 | 0.975 | 0.771 | 0.208 | -0.35 | 0.162 | 1.2 | -0.078 (inactive)
CC(CO)N1C(=O)[C@@H]2C3C(=O)OCCC/C=C\[C@H]3OC23C=CCN(CCN2CCOCC2)C(=O)[C@@H]13 (stereo not given in full) | -0.424 | 0.286 (inactive) | -0.21 | -0.147 | 0.366 | -0.463 | -0.277 | 0.191 | -0.0493 | 0.272 | 0.537 | -0.624 | -0.181 | -1.1 | 0.205 | 0.186 | 1.08 | 0.376 | -0.169 | -0.523 (inactive)
[N-]=[N+]=NCc1ccccc1[C@@H]1OC(c2ccc(OCCCO)cc2)=N[C@]1(CCS(=O)(=O)c1ccccc1)C(=O)N1CCOCC1 | 0.923 | -0.244 (inactive) | 0.391 | 0.104 | 0.513 | 2.62 | 0.254 | 1.3 | -0.213 | 1.19 | 3.06 | 1.24 | 0.531 | 1 | 1.16 | 0.138 | -0.191 | 0.186 | 1.24 | -1.43 (inactive)
O=c1cccc(-c2ccccc2Cl)o1 | 0.18 | 0.0241 (inactive) | -0.177 | -0.199 | -0.0836 | -0.011 | -0.235 | 0.102 | 0.0431 | -0.415 | 0.0166 | 0.461 | 0.678 | -0.0231 | 0.0968 | -0.488 | -0.556 | 0.0182 | -0.0467 | 0.294 (inactive)
COC(=O)C(CC#Cc1ccc2c(c1)[C@]1(C(=O)N2)[C@H](c2ccccc2OCCO)N2[C@H](c3ccccc3)[C@H](c3ccccc3)OC(=O)[C@H]2[C@@H]1C(=O)O)C(=O)OC | 0.573 | 0.0066 (inactive) | 0.194 | -0.1 | 0.367 | 1.7 | 0.375 | 1.3 | 0.132 | 1.09 | 1.94 | 1.16 | 0.411 | 0.765 | 0.206 | 0.36 | 0.621 | 0.284 | 0.702 | -2.37 (inactive)
O=C1O[C@H](c2ccccc2)[C@H](c2ccccc2)N2[C@H]1[C@@H](C(=O)N1CCN(c3ncccn3)CC1)[C@]1(C(=O)Nc3ccc(C#CC4=CCCCC4)cc31)[C@H]2c1ccccc1OCCO | 0.28 | -0.0798 (inactive) | 0.503 | 0.123 | 0.491 | 1.88 | 1.19 | 1.28 | 0.646 | 1.16 | 1.5 | 1.18 | 0.543 | 0.916 | 1.34 | 1.3 | -1.01 | 1.16 | 1.07 | -0.662 (inactive)
CC(C)Cc1ccc(CN2CC[C@@H](N)C2)cc1 | -0.275 | -0.536 (inactive) | -0.152 | -0.205 | -0.501 | -0.304 | -0.485 | -1.62 | -0.629 | -0.732 | -0.273 | -1.63 | -0.0574 | -0.0978 | -0.304 | -0.847 | 1.85 | 0.0735 | -0.314 | 0.824 (inactive)
